The values that follow come from PubChem BioAssay (EPA / NIEHS).

Records with an inconclusive call do not appear. The source made the active and inactive calls. Rule for the calls, unless noted: active = hit-call score of the fitted dose curve at least 0.9, where 1 is the maximum; inactive = score below 0.9.

The term AC50 denotes the concentration giving half of the maximal activity seen.

The nature of test [1]: UKN4_HCS_LUHMES_cell_viability: Viability Assessment in the University of Konstanz (UKN) Leist Lab Neurite Outgrowth Assay in human LUHMES cells (UKN4) (AID 2284232). In outline: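 Human dopaminergic-model LUHMES neurons were exposed to chemicals for 24 h after a 2-day differentiation. Viability was scored by imaging Hoechst H-33342 staining, with activity fitted in both directions relative to DMSO controls.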

The nature of test [2]: UKN2_HCS_IMR90_cell_viability: Viability Assessment in the University of Konstanz (UKN) Leist Lab Neural Crest Cell Migration Assay in human induced IMR90 Pluripotent Stem Cells (UKN2) (AID 2284233).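 Note: viability of neural crest cells differentiated from IMR90 iPSC measured by calcein-AM fluorescence imaging; cells exposed to compound for 24 h after a 24 h migration phase.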 In short, it runs like this: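 Human IMR90-derived neural crest cells were allowed to migrate for 24 h into a cell-free zone, then exposed to test chemicals for 24 h. Calcein-AM and Hoechst staining with high-content imaging gave viability, analysed against DMSO baseline.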

The nature of test [3]: CCTE_Mundy_HCI_Cortical_NOG_NeuronCount: CCTE's Neurite Outgrowth Assay in rat cortical cells for Neuron Count, Mundy Lab (AID 2284236; active = hit-call score of the fitted dose curve at least 0.9, where 1 is the maximum;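 note: neurons counted by imaging betaIII-tubulin and Hoechst stained cortical cells; cells exposed to compound for about 48 hours before fixation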). In outline: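 Read-out: neuron number by high-content imaging of betaIII-tubulin (Alexa Fluor-488) and Hoechst-labelled rat primary cortical cells.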
The nature of test [4]: CCTE_Mundy_HCI_Cortical_NOG_BPCount: CCTE's Neurite Outgrowth Assay in rat cortical cells for Branch Point Count, Mundy Lab (AID 2284237).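 For AC50: branch points counted about two days after chemical exposure.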 In outline: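 Measured 50.33 h after dosing, this morphology endpoint uses rat primary cortical cultures labelled for betaIII-tubulin. Branch points are quantified by high-content imaging, with DMSO as negative control and baseline.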
Test [5] is described as follows: CCTE_Mundy_HCI_hNP1_Casp3_7: CCTE's Caspase-Glo 3/7 Assay in human neuroprogenitor cells for Apoptosis, Mundy Lab (AID 2284240). In outline:
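Apoptosis is scored by activated caspase-3/7 luminescence in WA09-derived neural progenitor cells, measured 26.5 h after chemical dosing. Values represent gain of signal relative to DMSO vehicle.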

Test [6] is described as follows: CCTE_Mundy_HCI_hNP1_CellTiter: CCTE's Cell Titer-Glo 2 Assay in human neuroprogenitor cells for Viability, Mundy Lab (AID 2284241; active = hit-call score of the fitted dose curve at least 0.9, where 1 is the maximum;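 for AC50: a hit is a drop in ATP luminescence versus DMSO meaning reduced viability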). In short, it runs like this:
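Human neural progenitor cells (hNP1, WA09-derived) were plated on poly-L-ornithine/laminin and grown 40 to 44 hours at 37 °C, 5% CO2 before chemical addition. Twenty-four hours later, ATP was measured by CellTiter-Glo luminescence; loss of signal versus DMSO indicates reduced viability.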
For orientation: Cellular ATP, detected with luciferase, serves as a proxy for viable cell number.

Test [7] can be described thus: CCTE_Mundy_HCI_Cortical_Synap_Neur_Matur_NeuronCount: CCTE's Synaptogenesis and Neurite Maturation Assay in rat cortical cells for Neuron Count, Mundy Lab (AID 2284242; active = hit-call score of the fitted dose curve at least 0.9, where 1 is the maximum;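 for AC50: neuron number from Hoechst nuclei and MAP2 staining by high-content imaging; hits reduce neuron count versus DMSO baseline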). In outline: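 Imaging-based neuron count in rat cortical cultures after chemical exposure from DIV 7 to DIV 12, with AraC added at DIV 5. Activity is fitted relative to DMSO.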
Read-out in test [8]: Interleukin 6 (IL6), IL6 (gene 3569)
The test is described as follows: BSK_BT_xIL6: BioMAP Diversity Plus: BT Assay for Interleukin 6 (IL6) Biomarker Activity (AID 2284228). The settings on record: primary human B cells with PBMC. In short, it runs like this:
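B cells and peripheral blood mononuclear cells (human primary co-culture) were dosed with chemical, and after 24 h IL-6 released into the medium was measured by Luminex xMAP. Responses were analysed as gain of signal over DMSO control.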

Read-out in test [9]: Interleukin 17A (IL17A), IL17A (gene 3605)
As to the kind of experiment: BSK_BT_xIL17A: BioMAP Diversity Plus: BT Assay for Interleukin 17A (IL17A) Biomarker Activity (AID 2284229). The settings on record: primary human B cells with PBMC. In outline:
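Secreted IL-17A was the measured endpoint, read by Luminex xMAP multiplex in supernatants of a human B cell/PBMC co-culture harvested 24 h after chemical dosing. Signal increase relative to DMSO defined activity.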

Read-out in test [10]: Tumor necrosis factor (Homo sapiens) (UniProt P01375)
As to the kind of experiment: BSK_BT_xTNFa: BioMAP Diversity Plus: BT Assay for Tumor necrosis factor alpha (TNF-alpha) Biomarker Activity (AID 2284230). The following applies: primary human B cells with PBMC. In outline: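 Compounds were added to a B cell plus PBMC co-culture, and after 24 h secreted TNF-alpha was quantified with Luminex xMAP technology, with responses fitted upward from the DMSO control.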

Read-out in test [11]: Vascular cell adhesion molecule 1 (VCAM1), VCAM1 (gene 7412)
As to the kind of experiment: BSK_MyoF_VCAM1: BioMAP Diversity Plus: MyoF Assay for Vascular cell adhesion molecule 1 (VCAM1) Biomarker Activity (AID 2284231). The settings on record: primary human lung fibroblasts. In short, it runs like this: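 ELISA read-out of VCAM-1 on human lung fibroblasts 24 h after chemical treatment, with positive-direction curve fitting relative to DMSO controls. Parallel cultures were stained with sulforhodamine B for total protein to flag overt cytotoxicity.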

Read-out in test [12]: Collagen I, COL1A1 (gene 1277)
As to the kind of experiment: BSK_MyoF_CollagenI: BioMAP Diversity Plus: MyoF Assay for Collagen I Biomarker Activity (AID 2284238). The following applies: primary human lung fibroblasts. In short, it runs like this:
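Lung fibroblasts (human primary) dosed, 24 h; Collagen I by ELISA; positive-direction fit vs DMSO control. Parallel SRB total-protein staining (0.1% SRB, 10% TCA fixation, 560 nm) flags overt cytotoxicity.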

Read-out in test [13]: Collagen III, COL3A1 (gene 1281)
As to the kind of experiment: BSK_MyoF_CollagenIII: BioMAP Diversity Plus: MyoF Assay for Collagen III Biomarker Activity (AID 2284239). The following applies: primary human lung fibroblasts. In outline: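 ELISA read-out of collagen III from human lung fibroblasts after 24 h of chemical treatment. The DMSO control served as negative control and baseline, with values fitted in the positive direction.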

Read-out in test [14]: Interleukin 17F (IL17F), IL17F (gene 112744)
The test is described as follows: BSK_BT_xIL17F: BioMAP Diversity Plus: BT Assay for Interleukin 17F (IL17F) Biomarker Activity (AID 2284243). The following applies: primary human B cells with PBMC. In short, it runs like this:
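Compound was added to co-cultures of human B cells and PBMC. After 24 hours, IL-17F released into the medium was measured with LumineX xMAP technology. Responses were then fitted upward relative to DMSO.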

Read-out in test [15]: Actin alpha 1 (ACTA1), ACTA1 (gene 58)
As to the kind of experiment: BSK_MyoF_ACTA1: BioMAP Diversity Plus: MyoF Assay for Actin alpha 1 (ACTA1) Biomarker Activity (AID 2284244). The settings on record: primary human lung fibroblasts. In short, it runs like this: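 Measured by ELISA: alpha-smooth muscle actin in human primary lung fibroblasts 24 h after dosing, with DMSO as baseline and upward signal change as the fitted direction.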

Read-out in test [16]: Interleukin 2 (IL2), IL2 (gene 3558)
As to the kind of experiment: BSK_BT_xIL2: BioMAP Diversity Plus: BT Assay for Interleukin 2 (IL2) Biomarker Activity (AID 2284245). The following applies: primary human B cells with PBMC. In outline: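 Secreted interleukin-2 from human B cell/PBMC co-cultures, measured 24 h post-dosing by Luminex multiplex immunoassay. Upward-direction curve fitting against DMSO baseline.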

Read-out in test [17]: Basic fibroblast growth factor (bFGF), FGF2 (gene 2247)
As to the kind of experiment: BSK_MyoF_bFGF: BioMAP Diversity Plus: MyoF Assay for Basic fibroblast growth factor (bFGF) Biomarker Activity (AID 2284246). The following applies: primary human lung fibroblasts. In outline:
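In this multiplexed cell system, lung fibroblasts (human primary) receive test chemical for 24 h before ELISA detection of bFGF; DMSO defines baseline and the analysis direction is positive.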

Read-out in test [18]: Collagen IV, COL4A1 (gene 1282)
The test is described as follows: BSK_MyoF_CollagenIV: BioMAP Diversity Plus: MyoF Assay for Collagen IV Biomarker Activity (AID 2284247). The settings on record: primary human lung fibroblasts. In outline:
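Activity is scored as a signal increase over DMSO in an ELISA for Collagen IV, measured on human lung fibroblasts at 24 h after chemical treatment. Cytotoxicity is checked in parallel cultures by sulforhodamine B total-protein staining.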

A short description of test [19]: TAMU_HCS_1.5hr_SingleDonor1434_Cytotoxicity: Cytotoxicity Assessment using High-content Screening (HCS) Fluorescent Imaging for the Texas A&M University (TAMU) 1.5-hr Human Induced Pluripotent Stem Cell (iPSC)-derived Cardiotoxicity Assay (AID 2284234; active = hit-call score of the fitted dose curve at least 0.9, where 1 is the maximum). In outline: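 Human iPSC-derived cardiomyocytes dosed at 0.2, 1, 10, 100 uM final (0.5% DMSO) for 90 min at 37 C. Hoechst 33342-stained nuclei counted by 10x high-content imaging; POD is EC10, a 10% drop in total cell count versus DMSO.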

Chain of Tumor necrosis factor (Homo sapiens) (P01375 whole entry, looked up): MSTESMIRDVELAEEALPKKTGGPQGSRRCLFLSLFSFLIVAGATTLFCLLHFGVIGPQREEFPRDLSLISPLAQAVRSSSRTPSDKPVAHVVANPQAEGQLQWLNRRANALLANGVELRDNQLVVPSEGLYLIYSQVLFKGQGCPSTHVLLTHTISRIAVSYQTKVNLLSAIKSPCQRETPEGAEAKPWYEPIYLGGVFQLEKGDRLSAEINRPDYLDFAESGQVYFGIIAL

Take `COP(=S)(OC)SCn1nnc2ccccc2c1=O`: the compound was called inactive in test [1], in [3], in test [4], in test [5] and in test [6]. Besides, the AC50 in [2] is 32.2 µM (active).

As to `Cc1c(COC(=O)[C@@H]2[C@H](/C=C(\Cl)C(F)(F)F)C2(C)C)cccc1-c1ccccc1`, in test [2], the result was inactive. The AC50 in test [3] was 21.2 µM (active); in [4], 25.9 µM (active); in [5], 10.3 µM (active); in test [6], 9.1 µM (active); in test [7], 2.95 µM (active).

Consider `CC1(C)C(C=C(Cl)Cl)C1C(=O)OC(C#N)c1cccc(Oc2ccccc2)c1` (centres undefined), for which the call in test [4], in test [5], in [6] and in [7] was inactive.

Consider `COCC(C)N(C(=O)CCl)c1c(C)csc1C` (centres undefined), for which the outcome in test [8], in test [10], in test [16], in test [17] and in test [18] was inactive. In addition, the AC50 in [9] is 20 µM (active); in [11], 20 µM (active); in test [12], 17.3 µM (active); in test [13], 26.2 µM (active); in [14], 23.8 µM (active); in test [15], 30.9 µM (active).

In the case of `COP(=O)(OC)O/C(C)=C/C(=O)N(C)C`, the compound was classed as inactive in test [4], in test [5] and in [7].

`CNC(=O)Oc1cccc2ccccc12`: the compound was classed as inactive in [19], in test [4], in test [5] and in [6]. The concentration at half-maximal activity (AC50) in test [7] was 22.9 µM (active).

As for `CO/N=C(/C1=NOCCO1)c1ccccc1Oc1ncnc(Oc2ccccc2Cl)c1F`, in test [2], the compound was called inactive. The AC50 in test [3] was 10.9 µM (active); in test [4], 2.55 µM (active); in test [5] it was 90 µM (active); in [7] it was 1.52 µM (active).

On to `CS(=O)(=O)c1cc(C(F)(F)F)ccc1C(=O)c1cnoc1C1CC1`, for which the result in [2], in test [4], in test [5] and in test [6] was inactive. For the same compound, the AC50 in [3] was 9.92 µM (active).

For `CN/C(=N\[N+](=O)[O-])NCc1cnc(Cl)s1`, the result in test [3], in test [4], in test [5] and in test [6] was inactive.
